In all, about 360,000 compounds went through this assay and about 780 (0.22%) were called active. Inconclusive results (about 4%) are left out. Cut-off read from the data, not from the text of the source: active = inhibition above about 35% (passing the limit was not always enough); inconclusive = no clear call, values can overlap the other calls. The sample as a whole holds a higher share of actives than the screen did.

A word on the inhibition: it is the change of the read-out against control, counted positive when it falls.

This assay deals with Botulinum neurotoxin type F light chain protease (Clostridium botulinum). In words: BoNT/F light chain protease inhibitors, primary screen, biochemical, flow cytometry, MLPCN library (AID 588497). Note: plate controls were buffer without enzyme for full effect and enzyme alone for no effect. Conditions: Multiplex microsphere protease cleavage assay, at 10 µM, stronger effect = higher value. Background: In flow cytometry, cells or beads pass a laser one at a time.
Consider `CC(C)Nc1nc(NCCOc2ccccc2Cl)c2sccc2n1`, for which the inhibition was -12.7% (inactive).
To `CC(=O)Nc1cccc(-c2ccnc3c2CC(C)(C(=O)NCc2ccccc2)O3)c1` (stereo not drawn) belongs -1.6% (inactive).
To `COc1ccc(-n2c(-c3ccc(Cl)cc3)n[nH]c2=S)c(OC)c1` belongs -4.7% (inactive); to `FC(F)(F)Oc1ccccc1C(c1nnnn1C1CCCCC1)N1CCN(C/C=C/c2ccccc2)CC1` (stereo not drawn), -16.7% (inactive); to `CCOc1ccc(NC(=O)CC(Cc2ccc(Cl)cc2)C(=O)O)cc1` (stereo not drawn), 42.9% (active).
To `c1ccc(Cc2c(-c3ccco3)nc3c4ccccc4ccn23)cc1` belongs 4.5% (inactive); to `COc1cncc(-c2cnc3sc(NCCc4ccccn4)nn23)c1`, -4.1% (inactive); to `Cc1ccc(Cc2c(-c3ccco3)nc3ccc(Cl)cn23)cc1`, -6% (inactive).
In the case of `CC(=O)Oc1ccc(NC(=O)CCC2CCCCC2)c(C(=O)O)c1`, the inhibition is 37.7% (active).
To `OC(c1ccc(Cl)c(F)c1)c1ncc(-c2ccccc2Cl)[nH]1` (stereo not drawn) belongs -8.1% (inactive).
As to `CCn1cc(C(=O)N2CCN(C3CCCCC3)CC2)c2cc(OC)c(OC)cc2c1=O`, the inhibition was 35% (active).
Take `Cc1ccc(NS(=O)(=O)c2cc3c(cc2Br)NC(=O)CO3)cc1C`: the inhibition is 0.3% (inactive).
The result for `COc1ccc(CN2C3CCCC2CC(NC(=O)c2cccc(F)c2)C3)cc1` (stereo not drawn) reads -2.5% (inactive).
To `Cc1ccc(CNC(=O)C2CCCN2C(=O)NCc2ccccc2)cc1` (stereo not drawn) belongs 5.7% (inactive); to `CC1(Oc2ccccc2-c2ccno2)CCN(Cc2ccc(-c3ccccc3)o2)C1` (stereo not drawn), -11.5% (inactive); to `Cn1c(Nc2ccccc2)cc(=O)n(C)c1=O`, 35.2% (active).
The result for `CN(CC(=O)Nc1ccc(Cl)cc1)C(=O)c1ccc(COc2ccccc2)cc1` reads 8.6% (inactive); that for `NC(c1csc(NC(=O)Nc2cccc(C(F)(F)F)c2)n1)C1CCCCC1` (stereo not drawn), -35.6% (inactive).
Turning to `COc1cccc(NC(=O)N2C3CCCC2CC(NC(C)=O)C3)c1` (stereo not drawn), the inhibition was 28.5% (inactive).
The result for `CN(C(=O)CN1CCN(c2cc(-c3ccc(OCc4ccccc4)cc3)ncn2)CC1)c1ccccc1` reads -2.5% (inactive); that for `O=C(NCCc1c[nH]c2ccccc12)C1CCN(Cc2ccc(Br)cc2)CC1`, -27.7% (inactive); that for `COc1ccc(CNC(=O)CN(c2ccc(OC)c(Cl)c2)S(=O)(=O)c2ccc(C)cc2)cc1`, -6.9% (inactive).
The result for `CC(C)Cc1nnc(NC(=O)CN2C(=O)NC3(CCCCC3)C2=O)s1` reads 7.7% (inactive); that for `COc1ccccc1-n1c(-c2cc(-c3ccco3)[nH]n2)n[nH]c1=S`, 40.9% (active); that for `CCc1nc2ccc(C(=O)Nc3cccc(OC)c3)cn2c1N(CCC(C)C)CCN(C)C`, 3% (inactive).
The result for `CN1CCN(c2ccc(NC(=O)c3cc(Cl)c4c(c3)OCCO4)cc2)CC1` reads -0.9% (inactive); that for `COc1cc(C(=O)N2CCN(C3CCC(C)CC3)CC2)cc(OC)c1OC` (stereo not drawn), -2.2% (inactive).
As for `Cc1ccc2nc(-c3ccco3)c(Cc3cccc(Cl)c3)n2c1`, the inhibition was 0% (inactive).
In the case of `CC(C)C[C@@H](COCc1ccc(Cl)cc1)N1CCN(C(=O)c2ccc(Cl)cc2Cl)CCC1=O`, the inhibition is -2.4% (inactive).
To `CCOc1ccc(NC(=O)CC2NCCNC2=O)cc1` (stereo not drawn) belongs -3.7% (inactive).
Regarding `CC1=C(C(=O)N(C(C)C)C(C)C)CC(CC(=O)NCC2CCCCC2)C(=O)N1Cc1ccccc1` (stereo not drawn), the inhibition was -6.1% (inactive).
The result for `O=C(CN1CCN(c2ccccc2O)CC1)NC(=O)NCc1ccccc1` reads 69.8% (active).
To `Cc1cc(Cl)ccc1-c1nc(NCCN(C)C)nc2ccsc12` belongs -4.9% (inactive); to `Cc1c(NC(=O)c2c([N+](=O)[O-])cnn2C)c(=O)n(-c2ccccc2)n1C`, -13.3% (inactive); to `Cc1ccc2[nH]cc(CCNC(=O)c3ccc([N+](=O)[O-])cc3)c2c1`, -0.3% (inactive).
The result for `COc1ccc(CC(N)c2csc(NC(=O)NC(c3ccccc3)c3ccccc3)n2)cc1` (stereo not drawn) reads -27.6% (inactive); that for `C=CCn1c(SCc2c(C)noc2C)nc2sc3c(c2c1=O)CCC(C)C3` (stereo not drawn), -1.6% (inactive).
On to `COc1cc(N2CCCC2)c(OC)cc1/C=C(/C#N)c1cccc(Br)c1`, for which the inhibition is 169% (active).
On to `CCOC(=O)C(C)n1cnc2c(nnn2-c2cccc(OC)c2)c1=O` (stereo not drawn), for which the inhibition was 18.5% (inactive).
To `Cc1nc2c(OCc3ccc(Cl)cc3)cccn2c1N(C)Cc1cccs1` belongs -1.1% (inactive).
On to `CCc1ccc(OC2(C)CCN(CCOc3ccc(C)cc3)C2)cc1` (stereo not drawn), for which the inhibition was -9.6% (inactive).
To `CCCNC(=O)c1cc2c(c(-c3cccc(-c4ccc(C#N)cc4)c3)n1)[C@@H](CCO)N(C(=O)CC)C2` belongs -8.6% (inactive); to `Cc1cc(O)c(Sc2ccccc2)c(=O)o1`, -0.7% (inactive); to `COc1cc2cc(CN(CCN3CCCC3)C(=O)Nc3ccccc3Cl)c(=O)[nH]c2cc1OC`, 56.9% (active).
To `O=C(NC(c1ccc(Cl)cc1)c1cnccn1)C1CCN(Cc2ccc(Cl)cc2)CC1` (stereo not drawn) belongs -2.2% (inactive).
In the case of `Clc1cccc(Cc2c(-c3cccc(Cl)c3)nc3ccc(Cl)cn23)c1`, the inhibition was -3.7% (inactive).
With `COc1ccccc1N1CCN(CC(=O)NC(=O)NCc2ccco2)CC1`, the inhibition was -6.6% (inactive).
The result for `COC(=O)CN(c1nc(C)c(Cl)c(OC)n1)S(=O)(=O)c1ccc(C)cc1` reads 41.2% (active); that for `C=CCOCCN(C)C1=NS(=O)(=O)c2ccccc21`, -7.4% (inactive).
The result for `CCOC(=O)C1=CCC2C(=O)N(Cc3ccccc3)C(=O)C12` (stereo not drawn) reads 7.8% (inactive).
To `CN1CCN(c2ccc(NC(=O)c3ccccc3)cc2)CC1` belongs 38.8% (active); to `CCCCCc1c(Cc2ccccc2)ncn1CCc1ccccc1OC`, -7% (inactive).
As for `CCOC(=O)[C@]12CCC=C1N(Cc1ccco1)C(=O)[C@H](CC(=O)NCc1cccc(C(F)(F)F)c1)C2`, the inhibition is -2.2% (inactive).
To `CC(C)Cc1nnc(NC(=O)CCNC(=O)c2ccccc2Cl)s1` belongs -5.1% (inactive); to `CN1CCN(c2ccc(NC(=O)c3ccc4c(c3)[nH]c(=O)n4Cc3ccc(F)cc3)cc2)CC1`, -37.9% (inactive).
To `CCOCCC(=O)Nc1ccc2c(c1)c(=O)n(C)n2-c1ccc2ccccc2c1` belongs -6% (inactive); to `CC1CN(Cc2ccccc2)C(=S)NC1=O` (stereo not drawn), 0.1% (inactive).
Regarding `CC(=O)Nc1cc(-c2ccc(N3CCN(C)CC3)cc2)cn2c(-c3ccc(F)cc3)cnc12`, the inhibition was -13.3% (inactive).

Values taken from PubChem BioAssay AID588497 (NMMLSC, 2011).
